Test [1] in a line: qHTS assay to identify small molecule antagonists of the sonic hedgehog signaling (Shh) pathway (AID 1259369). Note: nearly all actives have a fitted effect of over 45% in size. Note: potency is the fitted concentration of half-maximal effect. An outline of the steps: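 Screening used 3T3Gli1-Luc cells at 2,000 per well, compounds delivered in DMSO, and conditioned medium as agonist stimulus; plates incubated 24hr at 37 C and 5% CO2 before a 30min luciferase step.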
For test [2], the target named is Estrogen receptor beta (Homo sapiens) (UniProt Q92731). The experiment in a line: qHTS assay to identify small molecule agonists of the estrogen receptor beta (ER-beta) signaling pathway (AID 1259377; active = well fitted activation curve with a large enough effect in the signal ratio in the repeat runs, not every such curve was filed as active; the % refers to the signal ratio). The method in brief: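 ER-beta-UAS-bla HEK293T (GripTite) cells carrying a UAS-driven beta-lactamase reporter, in medium with 2% charcoal-stripped FBS, were exposed to compounds for 16 hr at 37C; LiveBLAzer B/G FRET substrate was then added and fluorescence read after 2 hours at room temperature.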
Chain of Estrogen receptor beta (Homo sapiens) (Q92731 whole entry, looked up): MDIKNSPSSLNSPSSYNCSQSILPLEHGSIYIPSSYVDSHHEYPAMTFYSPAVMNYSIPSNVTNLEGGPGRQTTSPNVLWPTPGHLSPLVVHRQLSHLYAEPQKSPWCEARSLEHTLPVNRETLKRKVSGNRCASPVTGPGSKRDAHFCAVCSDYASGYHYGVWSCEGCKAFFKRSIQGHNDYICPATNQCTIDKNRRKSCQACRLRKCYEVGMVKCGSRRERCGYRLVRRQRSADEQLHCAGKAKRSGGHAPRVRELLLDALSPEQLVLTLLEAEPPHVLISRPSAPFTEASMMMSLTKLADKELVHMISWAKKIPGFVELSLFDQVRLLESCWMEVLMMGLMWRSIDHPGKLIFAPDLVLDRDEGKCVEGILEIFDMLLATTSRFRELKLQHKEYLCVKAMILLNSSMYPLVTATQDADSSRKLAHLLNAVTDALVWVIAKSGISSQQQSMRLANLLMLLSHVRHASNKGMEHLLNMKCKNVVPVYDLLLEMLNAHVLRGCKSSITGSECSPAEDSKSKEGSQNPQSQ

Test [3] shares this target. Kind of test: qHTS assay to identify small molecule antagonists of the estrogen receptor beta (ER-beta) signaling pathway (AID 1259378; active = well fitted inhibition curve with a large enough effect in the signal ratio in the repeat runs, not every such curve was filed as active; the % refers to the signal ratio; note: potency is the fitted concentration of half-maximal effect). An outline of the steps: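 Antagonist mode: compounds added to beta-lactamase reporter HEK293T ER-beta-UAS cells stimulated with E2 (1nM final), 16 hr at 37C. LiveBLAzer B/G FRET substrate, 2 hours room temperature, fluorescence read-out.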

Test [4] in a line: qHTS assay to identify small molecule agonists of the androgen receptor (AR) signaling pathway in the presence of an antagonist - cell viability counter screen (AID 1259379; active = well fitted curve in the direction sought with a large enough effect in the repeat runs; an effect the other way counts as inactive or inconclusive; note: nearly all actives have a fitted effect of over 25% in size; note: potency is the fitted concentration of half-maximal effect). An outline of the steps:
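In MDA-kb2 cells (human breast carcinoma, MMTV-luciferase), compounds at 15 concentrations plus 3.0uM nilutamide; 16 hr, 37C, 0% CO2; CellTiter-Fluor fluorescence read for viability.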

Test [5] is described as follows: qHTS assay to identify small molecule agonists of the estrogen receptor beta (ER-beta) signaling pathway - cell viability counter screen (AID 1259380; active = well fitted curve in the direction sought with a large enough effect in the repeat runs; an effect the other way counts as inactive or inconclusive; note: nearly all actives have a fitted effect of over 30% in size; note: potency is the fitted concentration of half-maximal effect). The method in brief: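 Viability of ER-beta-UAS-bla HEK293T cells was determined by CellTiter-Glo luminescence following 16 hr treatment with test compounds at 37C.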
Test [6] in a line: qHTS assay to identify small molecule antagonists of the estrogen receptor beta (ER-beta) signaling pathway - cell viability counter screen (AID 1259382; active = well fitted curve in the direction sought with a large enough effect in the repeat runs; an effect the other way counts as inactive or inconclusive; note: nearly all actives have a fitted effect of over 55% in size; note: potency is the fitted concentration of half-maximal effect). The method in brief:
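Tox21 10K library tested in qHTS format on ER-beta-bla HEK293T cells stimulated with 1nM E2; 16 hr treatment at 37C. Same-well CellTiter-Glo luminescence served as the cell viability measure.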

The nature of test [7]: qHTS assay to identify small molecule agonists or antagonists of the thyroid stimulating hormone receptor (TSHR) signaling pathway - wild type cell line counter screen (AID 1259384). An outline of the steps:
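Counter screen in untransfected Hek293: compounds (15-point titration, triplicate) plus phosphodiesterase inhibitor Ro20-1724 added after 18 h plating; 30 min RT. Intracellular cAMP via competitive d2/cryptate immunoassay, 1 h incubation.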

Test [8] deals with Thyrotropin receptor (Homo sapiens) (UniProt P16473). The experiment in a line: qHTS assay to identify small molecule antagonists of the thyroid stimulating hormone receptor (TSHR) signaling pathway (AID 1259385). Note: nearly all actives have a fitted effect of over 20% in size. Note: potency is the fitted concentration of half-maximal effect. An outline of the steps:
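Antagonist mode: compound-treated TSHR-expressing HEK293 cells were stimulated with 1.5 ng/mL TSH (final) in presence of Ro20-1724 for 30 min at RT. HTRF cAMP detection after 1 h; each compound tested at 15 concentrations, triplicate.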

The target in test [9] is Estrogen receptor (Homo sapiens) (UniProt P03372). The experiment in a line: qHTS assay to identify small molecule agonists of the estrogen receptor alpha (ER-alpha) signaling pathway in the presence of an antagonist (AID 1259383). For activation: top concentration of the series differs between compounds. Note: nearly all actives have a fitted effect of over 15% in size. Note: potency is the fitted concentration of half-maximal effect. An outline of the steps:
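In VM7Luc4E2 cells, 4,000 per well, compounds at 15 concentrations were co-incubated 22hr at 37C with 10.0nM final ICI-182,780. Luminescence from the stably transfected 4×ERE-luciferase reporter was recorded 30min after ONE-Glo addition.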

Test [10] deals with Androgen receptor (Homo sapiens) (UniProt P10275). The experiment in a line: qHTS assay to identify small molecule agonists of the androgen receptor (AR) signaling pathway in the presence of an antagonist (AID 1259381). Note: nearly all actives have a fitted effect of over 15% in size. An outline of the steps:
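Here, 15-concentration compound series were pin-transferred onto MDA-kb2 MMTV-luciferase cells already dosed with nilutamide (3.0uM final). After 16hr at 37C, ONE-Glo was added and luminescence read 30min later at room temperature.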

Molecules are shown by their SMILES. Inconclusive results are not listed. The source made the active and inactive calls. Unless noted, calls come from the whole dose curve.

Chain of Estrogen receptor (Homo sapiens) (P03372 whole entry, looked up): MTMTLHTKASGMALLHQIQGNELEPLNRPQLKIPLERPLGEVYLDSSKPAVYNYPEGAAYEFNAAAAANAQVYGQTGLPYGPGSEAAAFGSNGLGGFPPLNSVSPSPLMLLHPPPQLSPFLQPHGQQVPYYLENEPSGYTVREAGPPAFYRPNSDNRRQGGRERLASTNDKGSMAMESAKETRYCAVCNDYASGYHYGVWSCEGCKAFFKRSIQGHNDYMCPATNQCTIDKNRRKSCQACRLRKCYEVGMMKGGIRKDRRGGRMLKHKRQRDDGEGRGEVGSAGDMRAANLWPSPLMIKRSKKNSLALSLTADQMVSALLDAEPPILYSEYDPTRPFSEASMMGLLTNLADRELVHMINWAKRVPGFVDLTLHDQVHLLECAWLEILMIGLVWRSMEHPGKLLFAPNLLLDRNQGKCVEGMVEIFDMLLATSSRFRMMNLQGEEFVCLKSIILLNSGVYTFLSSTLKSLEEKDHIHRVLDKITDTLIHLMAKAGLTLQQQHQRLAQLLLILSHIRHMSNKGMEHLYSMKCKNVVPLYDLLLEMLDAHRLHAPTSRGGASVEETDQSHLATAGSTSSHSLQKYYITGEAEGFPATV
Chain of Thyrotropin receptor (Homo sapiens) (P16473 whole entry, looked up): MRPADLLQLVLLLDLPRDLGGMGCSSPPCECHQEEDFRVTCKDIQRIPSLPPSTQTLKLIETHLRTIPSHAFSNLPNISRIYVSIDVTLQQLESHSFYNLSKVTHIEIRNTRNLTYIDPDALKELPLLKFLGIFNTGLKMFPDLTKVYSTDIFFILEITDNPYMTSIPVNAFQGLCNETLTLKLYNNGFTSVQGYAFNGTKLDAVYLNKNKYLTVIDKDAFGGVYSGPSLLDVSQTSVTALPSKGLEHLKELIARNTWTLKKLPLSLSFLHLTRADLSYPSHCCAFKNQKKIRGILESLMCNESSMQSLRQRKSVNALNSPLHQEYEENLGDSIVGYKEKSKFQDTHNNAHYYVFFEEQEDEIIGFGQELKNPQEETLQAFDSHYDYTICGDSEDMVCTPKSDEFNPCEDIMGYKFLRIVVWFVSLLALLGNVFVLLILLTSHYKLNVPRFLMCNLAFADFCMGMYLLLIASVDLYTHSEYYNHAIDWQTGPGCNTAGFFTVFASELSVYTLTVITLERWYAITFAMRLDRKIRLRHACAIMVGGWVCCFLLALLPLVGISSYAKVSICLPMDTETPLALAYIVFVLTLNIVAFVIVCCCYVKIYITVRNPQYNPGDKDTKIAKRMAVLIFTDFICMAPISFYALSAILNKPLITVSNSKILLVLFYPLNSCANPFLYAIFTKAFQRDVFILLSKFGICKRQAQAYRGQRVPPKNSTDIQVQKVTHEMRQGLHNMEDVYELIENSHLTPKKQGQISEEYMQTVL
Chain of Androgen receptor (Homo sapiens) (P10275 whole entry, looked up): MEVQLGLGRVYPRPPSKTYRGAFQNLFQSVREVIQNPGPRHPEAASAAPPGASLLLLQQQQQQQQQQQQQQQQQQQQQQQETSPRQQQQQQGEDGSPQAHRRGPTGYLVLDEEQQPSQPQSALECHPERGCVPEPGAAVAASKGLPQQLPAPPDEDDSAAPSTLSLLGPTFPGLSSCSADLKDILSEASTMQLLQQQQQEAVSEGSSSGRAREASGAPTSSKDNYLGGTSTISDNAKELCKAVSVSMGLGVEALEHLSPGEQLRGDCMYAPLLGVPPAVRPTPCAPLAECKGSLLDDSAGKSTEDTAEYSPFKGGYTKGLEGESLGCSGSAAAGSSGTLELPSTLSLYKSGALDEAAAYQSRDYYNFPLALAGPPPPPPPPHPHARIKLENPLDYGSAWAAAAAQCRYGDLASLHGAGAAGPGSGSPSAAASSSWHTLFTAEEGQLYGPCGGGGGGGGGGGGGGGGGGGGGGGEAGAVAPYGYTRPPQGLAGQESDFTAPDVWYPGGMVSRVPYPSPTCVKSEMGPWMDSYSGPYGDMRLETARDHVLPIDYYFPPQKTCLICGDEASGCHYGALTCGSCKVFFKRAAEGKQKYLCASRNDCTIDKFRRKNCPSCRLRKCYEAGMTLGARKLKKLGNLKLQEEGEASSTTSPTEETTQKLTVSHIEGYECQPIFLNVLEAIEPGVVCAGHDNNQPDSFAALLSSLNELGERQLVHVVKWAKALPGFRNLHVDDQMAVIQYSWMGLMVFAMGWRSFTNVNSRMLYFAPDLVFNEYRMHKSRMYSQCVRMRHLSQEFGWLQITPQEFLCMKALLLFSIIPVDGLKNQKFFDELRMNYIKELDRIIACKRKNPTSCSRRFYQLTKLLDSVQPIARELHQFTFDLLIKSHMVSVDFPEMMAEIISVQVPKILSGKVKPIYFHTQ

Consider `COCCOc1cc2cc(C(=O)NC3CCN(C(C)C)CC3)n(CC(=O)Nc3ccc(Cl)cn3)c2cn1`, for which the Potency in test [1] is 15.2 µM (active). In addition, the Potency result in test [2], in test [3], in test [4], in [5], in test [6] and in [8] was “inactive” in each case. In addition, the compound was called inactive in test [7].
For `CC1(C)CC(O)CC(C)(C)N1`, the Potency result in test [1], in test [2], in [3], in [4], in test [5] and in test [6] was “inactive” throughout. Moreover, in [8], the Potency entry was “inactive”. In addition, the result in test [7] was inactive.
As to `O=C1CCc2cc(OCCCCc3nnnn3C3CCCCC3)ccc2N1`, the Potency in test [1] is 10.6 µM (active). In addition, the Potency result in test [2], in test [4], in test [5], in test [9] and in test [8] was “inactive” throughout. The result in test [7] was inactive.
Turning to `CCN(CC)C(=O)c1cc(S(=O)(=O)Cc2ccccc2)c(N2CCC(c3ccccc3)CC2)cc1N(CC)CCN(C)C`, the Potency in [1] was 6.78 µM (active); in [3] it was 21.4 µM (active); in [5], 19.1 µM (active). Moreover, the Potency entry in test [2] and in test [9] was “inactive” throughout. Moreover, the result in [7] was inactive.
`CC(C)(C)c1csc(-c2cc3cc(OCc4ccccc4CC(=O)O)ccc3o2)n1`: the Potency result in [1], in [2] and in test [9] was “inactive” throughout. For the same compound, the figures for the Potency in [5] and in test [6] were 4.86 µM (active) and 27.3 µM (active), respectively. Moreover, the compound was classed as inactive in [7].
With `CN1CCCCC1CCN1c2ccccc2Sc2ccc(S(C)=O)cc21` (stereo not given), in test [1], the Potency was 2.66 µM (active). Moreover, the Potency result in test [2] and in test [9] was “inactive” each time. In [7], the compound was classed as inactive.
Regarding `C#C[C@]1(OC(C)=O)CC[C@H]2[C@@H]3CCC4=C/C(=N/O)CC[C@@H]4[C@H]3CC[C@@]21CC`, the Potency result in [1], in [2] and in test [4] was “inactive” in each case. The Potency was 2.11 µM (active) in test [9] and 0.422 µM (active) in test [8]. Also, the result in test [7] was inactive.
`OCCN1CCN(CCCN2c3ccccc3Sc3ccc(C(F)(F)F)cc32)CC1`: the Potency entry in test [1], in test [2], in test [9] and in test [8] was “inactive” throughout. Moreover, the figures for the Potency in [5] and in test [6] were 26.6 µM (active) and 21.1 µM (active), respectively. The call in test [7] was inactive.
`CCCCCCCCCCCCOCCOCCOCCOCCOCCOCCOCCOCCOCCO`: the Potency was 7.5 µM (active) in test [1], 8.41 µM (active) in test [3], 13.3 µM (active) in test [4] and 26.6 µM (active) in [5]. The call in test [7] was inactive. Moreover, the Potency entry in test [8] is “inactive”.
Take `COc1c(C)c2c(c(O)c1C/C=C(\C)CCC(=O)OCCN1CCOCC1)C(=O)OC2`: the Potency result in test [1], in [2], in test [4], in [9] and in [8] was “inactive” in each case. The Potency in [5] is 0.335 µM (active). For the same compound, the outcome in [10] and in [7] was inactive.
On to `CCOC(=O)c1ccc(C2CCC(NC[C@H](O)COc3ccc(O)c(NS(C)(=O)=O)c3)CC2)cc1` (stereo not given in full), for which the Potency was 10 µM (active) in test [1] and 50.2 µM (active) in [5]. Moreover, in test [2], the Potency entry is “inactive”.
On to `O=C(O)c1cc(O)c2ccccc2c1O`, for which the figures for the Potency in test [1], in test [4] and in test [5] were 1.72 µM (active), 54.5 µM (active) and 30.6 µM (active), respectively. The Potency entry in [2] and in [9] was “inactive” each time. Besides, the compound was classed as inactive in [7].
In the case of `C=C(C)C(=O)OCCCCCCCCCC`, the Potency in test [1] was 13.8 µM (active). In addition, the Potency result in test [2], in test [4], in [5], in test [6] and in test [8] was “inactive” each time. The compound was called inactive in test [7].
`O=[N+]([O-])c1ccc(O)cc1C(F)(F)F`: the Potency result in test [1], in test [2], in test [5], in test [6] and in test [8] was “inactive” throughout. The Potency in test [4] was 30.6 µM (active). Also, the outcome in [7] was inactive.
As to `CCn1c2ccccc2c2cc([N+](=O)[O-])ccc21`, the Potency result in test [1], in [3], in [4] and in [5] was “inactive” each time.
Turning to `Oc1cc(Cl)cc(Cl)c1Cl`, the Potency in [1] and in test [5] was 31.4 µM (active) each time. Moreover, the Potency entry in test [2], in [6], in test [9] and in test [8] was “inactive” throughout. Further, the call in test [7] was inactive.

The values are drawn from PubChem BioAssay (Tox21).
